Measurements: PubChem BioAssay (NCI)
This is part of a sample that, as a whole, favours compounds with a hit. Of some 83,000 tested, about 20% had one in any assay.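 Testing used 96-well plates and a 48-hour single-concentration exposure. Example: -40 means 40% of the starting cells died.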 Calls of active or inactive are those of the source. The calls were made as follows: active = growth percent below 10; inactive = the rest.

Tests used:
Assay in all cases: NCI-60 one-dose screen, 48 h (100 = growth as untreated, 0 = no growth, -100 = all killed)
Settings in all cases: 10 µM unless noted
[1] = system: NCI-H23 lung
[2] = system: NCI-H226 lung
[3] = system: NCI-H322M lung
[4] = system: HOP-62 NSCLC
[5] = system: NCI-H460 lung
[6] = system: HOP-92 NSCLC
[7] = system: NCI-H522 lung
[8] = system: A549/ATCC NSCLC
[9] = system: 786-0 renal
[10] = system: DU-145 prostate
[11] = system: MALME-3M melanoma
[12] = system: MDA-MB-231 breast
[13] = system: RXF 393 renal
[14] = system: SF-268 CNS
[15] = system: SF-295 CNS
[16] = system: SF-539 CNS
[17] = system: UACC-257 melanoma
[18] = system: M14 melanoma
[19] = system: K-562 leukemia
[20] = system: COLO 205 colon

Measured: growth

N#CC1C(C#N)C2CCC1C1C2N1c1ccccc1 (stereo not drawn)
inactive: [1] 117% | [2] 101% | [3] 92.3% | [4] 97.4% | [5] 108% | [6] 74.5% | [7] 108% | [8] 126% | [9] 107% | [10] 118% | [11] 85.7% | [12] 110% | [13] 103% | [14] 104% | [15] 103% | [16] 104% | [17] 117% | [18] 101%

O=P(Oc1ccc(Cl)cc1)(N1CC1)N1CC1
inactive: [1] 65.4% | [2] 87.8% | [3] 99.6% | [4] 81.3% | [5] 39.3% | [6] 81.2% | [7] 66.8% | [8] 60.2% | [9] 84.5% | [10] 54.4% | [19] 85.3% | [11] 104% | [12] 106% | [13] 73.9% | [14] 89% | [15] 66.2% | [16] 81.4% | [17] 94.8% | [18] 86.5%

O=[N+]([O-])c1c(Br)sc(Br)c1[N+](=O)[O-]
inactive: [1] 37.3% | [2] 87.8% | [3] 84.9% | [4] 75.2% | [5] 75.1% | [6] 43% | [8] 77.3% | [10] 46.9% | [12] 14.2% | [14] 85.7% | [15] 99%
active: [7] -72.9% | [9] -36% | [19] 3.25% | [11] -41.5% | [13] -75.5% | [16] -12.3% | [17] -0.992% | [18] -18.9%

Clc1cccc(Cl)c1Cl
inactive: [1] 102% | [2] 101% | [3] 99.5% | [4] 99% | [5] 107% | [6] 113% | [7] 65.1% | [8] 85.9% | [9] 96.1% | [10] 101% | [19] 84.9% | [11] 103% | [12] 117% | [13] 122% | [14] 97.5% | [15] 95.1% | [16] 100% | [17] 86.6% | [18] 94.7%

NC(=O)CNc1ccc([As]=[As]c2ccc(NCC(N)=O)cc2)cc1 (stereo not drawn)
inactive: [1] 62.2% | [2] 49.4% | [3] 83.5% | [4] 94% | [5] 83.2% | [6] 63.6% | [8] 81% | [9] 29.7% | [10] 60.3% | [19] 19% | [11] 47.2% | [12] 30% | [13] 32.1% | [14] 24.6% | [15] 94% | [17] 37.2% | [18] 57.7%
active: [7] 2.53% | [16] 0.244%

CCCCNC(c1ccc(Cl)cc1)C(O)c1ccc(Cl)cc1 (stereo not drawn)
active: [5] 7.67% | [6] -5.31% | [19] 0.937% | [12] 5.73%
inactive: [1] 38.5% | [2] 65.7% | [3] 51.4% | [4] 40.6% | [7] 35.2% | [8] 63.5% | [9] 50% | [10] 37.2% | [11] 39.7% | [13] 58.4% | [14] 55.9% | [15] 41.3% | [16] 68.3% | [17] 86% | [18] 25.7%

COc1cc2c(=O)n(C3CCCCCCC3)c3c4cc[nH]c4ncc3c2cc1OC
inactive: [1] 57.5% | [2] 17.8% | [3] 34.8% | [5] 13.6% | [6] 46.2% | [7] 48.8% | [8] 25.4% | [9] 31.2% | [10] 62.5% | [11] 62.6% | [12] 42.1% | [13] 19.1% | [14] 42.4% | [15] 33.2% | [17] 93.8% | [18] 71.4%
active: [4] 6.39% | [19] 8.73% | [16] -0.216%

C[C@]12CCc3sc(NCCc4ccccc4)nc3C1=CC[C@@H]1[C@@H]2CC[C@]2(C)C(=O)CC[C@@H]12
inactive: [1] 66.6% | [2] 84.1% | [3] 91.9% | [4] 102% | [5] 72.8% | [6] 66.4% | [7] 44.1% | [8] 87.8% | [10] 33.9% | [11] 73.3% | [12] 83.1% | [13] 20% | [14] 83.9% | [15] 68.4% | [16] 64.8% | [17] 87.4% | [18] 85.4%
active: [9] 4.36% | [19] 5.14%

CCn1c2ccccc2c2cc(C(=O)c3ccc(C)c4ccccc34)ccc21
inactive: [2] 32.8% | [3] 28.1% | [5] 10.6% | [6] 40.6% | [9] 17.6% | [10] 17.9% | [11] 74.4% | [12] 26.4% | [13] 15% | [14] 19.8% | [15] 11.6% | [17] 36.9%
active: [1] 5.37% | [4] 9.22% | [7] 0.105% | [8] 6.07% | [19] 4.51% | [16] -5.79% | [18] 2.37%

O=C(Nc1ccc(Br)cc1)c1cc(Br)cc(Br)c1O
inactive: [2] 10.6% | [3] 13.7% | [20] 102% | [19] 96.9% | [14] 32.3%
active: [1] -14.1% | [4] -4.33% | [5] -25.3% | [6] -30.7% | [7] -3.18% | [8] 6.64% | [9] -12.3% | [11] -12% | [12] -22.4% | [13] -9.8% | [15] -8.2% | [16] 8.02% | [17] -17.1% | [18] 1.78%

Cc1cc(N(CCCl)CCCl)ccc1C=Nc1cccnc1
inactive: [1] 56.6% | [3] 108% | [4] 60.4% | [5] 26.5% | [6] 44.8% | [7] 87.3% | [8] 67.9% | [9] 63% | [20] 76.7% | [19] 63.1% | [11] 62% | [12] 98.4% | [13] 59.7% | [14] 80.4% | [15] 36.7% | [16] 53.5% | [17] 61.8% | [18] 79.5%
active: [2] -45.2%
